Screens as filed in PubChem BioAssay.
Most compounds without a hit are left out; they make up all but 3% or so of the library.
D3 antag: antagonists of human D3 dopamine receptor | P35462 | 2.5% of 360,000 active | AID 652054 | D3R cells, DiscoveRx beta-arrestin luminescence, antagonist mode; active compounds read low | max response, negative = inhibition, %; in the data active = max response below about -50%; inconclusive = no clear call, values can overlap the other calls; note: % is set by controls: 0 for no effect and ±100 for the full control effect
Target sequence (P35462 whole entry, looked up): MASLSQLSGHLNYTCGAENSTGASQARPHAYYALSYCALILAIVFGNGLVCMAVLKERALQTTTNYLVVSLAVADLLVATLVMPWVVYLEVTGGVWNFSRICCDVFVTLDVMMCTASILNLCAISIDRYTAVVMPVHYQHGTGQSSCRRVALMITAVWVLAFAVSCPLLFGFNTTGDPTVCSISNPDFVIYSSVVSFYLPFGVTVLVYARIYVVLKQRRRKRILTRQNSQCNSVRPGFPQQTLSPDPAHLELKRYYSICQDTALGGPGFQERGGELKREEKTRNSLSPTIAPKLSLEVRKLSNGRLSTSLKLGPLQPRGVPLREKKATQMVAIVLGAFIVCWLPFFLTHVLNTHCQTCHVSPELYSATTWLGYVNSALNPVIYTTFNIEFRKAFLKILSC
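Cells plated overnight at 1500 cells/well, then exposed to library compounds with dopamine controls for 90 minutes at 37 degrees C. DiscoveRx reagent added for 30–60 minutes at room temperature; luminescence read, quantitative HTS format.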
Nrf2 ARE act: activators of Nrf2 (ARE) signaling. Potency, µM (top dose mostly 46.1 µM), for the others: at the highest dose activation, usual class: activators. 0.31% of 410,000 active. AID 624171. AREc32 ARE-luciferase reporter (MCF7-derived line), luminescence, 24 h; note: potency is the fitted concentration of half-maximal effect; % of control where 0% means no effect; nearly all actives have a fitted effect of over 65% in size
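For detection, Steady-Glo was added and plates sat 30 min at RT; before that, AREc32_Fluc cells grown overnight in OPTI-MEM/5% FBS had been treated with 23 nL compound for 24 hr at 37 deg C.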
DRD3 agonist: D3 dopamine receptor (human) agonism; P35462; D3R DiscoveRx beta-arrestin cells, luminescence, 90 min; max activation, %; 0.58% of 410,000 active; in the data active = max activation above about 30%; note: 0% is about no effect
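Agonist mode: compounds and dopamine controls were applied to plated cells for 90 min at 37 degrees C after an overnight attachment at 1500 cells/well. Luminescent read-out followed 30 - 60 minutes at room temperature with DiscoveRx detection reagent.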
Glioma ERSR ind: induces the endoplasmic reticulum stress response in human glioma cells; U87-MG GRP78 promoter luciferase reporter, 16 h; Potency, µM, for the others: at the top dose activation, actives largely listed as activators; 0.02% of 420,000 active; note: potency is the fitted concentration of half-maximal effect; series mostly up to about 76 µM; % of control where 0% means no effect; nearly all actives have a fitted effect of over 35% in size
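Stably transfected U87-MG human glioma cells carrying a GRP78-based luminescent sensor were seeded at 1000 cells/well, pin-dosed with compounds and incubated 16 h. Luciferase reagent was then added, and end-point luminescence was read after 10 min at room temperature.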
An asterisk follows results filed as active; ? = inconclusive; / = no result shown; [ ] = remark or other dose. Unless noted, calls come from the whole dose curve; as a rule, active = well fitted curve in the direction sought with a large enough effect; inconclusive = small, poorly fitted or top-dose-only effect, or another doubt; inactive = no such curve, though single readings can be large; an effect the other way counts as inactive or inconclusive.

SMILES	D3 antag	Nrf2 ARE act	DRD3 agonist	Glioma ERSR ind
CCc1ccccc1-n1nnc(-c2nsc(NC(=O)c3ccc(C)c(C)c3)n2)c1C	/	-1%	8	-3%
CCNC(=O)C1(C)CCCN(Cc2csc3ccccc23)C1 (configuration not stated)	21	0%[9.22 µM]	-2	-3%
Cc1nn(CC(=O)N2CCC(C)CC2)c(=O)c2cc3sccc3n12	/	0%	-8	-2%
COc1ccc2c(c1)CCc1c(C(=O)Nc3c(C)nn(Cc4c(Cl)cccc4Cl)c3C)noc1-2	/	0%	4	-3%
Cc1c(C(=O)NC(C)(C)C)sc2ncnc(NCCN(C)C)c12	/	/	/	-4%
N#Cc1ccc(OCC(O)CN2CCN(C(c3ccccc3)c3ccccc3)CC2)cc1 (configuration not stated)	-54*	2%	-24	-1%
N#Cc1c(-c2cccs2)cc(-c2ccccn2)nc1N	48	7.9µM*	5	?
CC1=C(C#N)C(c2ccc3ncccc3c2)C(C#N)=C(C)N1	-61*	0%	18	-2%
COc1ccc(OCCN2CCC(C(=O)NC(c3ccc(OC)cc3)c3ccccn3)CC2)cc1 (configuration not stated)	-67*	0%	-22	-3%
Fc1ccccc1N1CCN(CCCc2ccccc2)CC1	-92*	0%[9.22 µM]	-20	-2%
COC(=O)C1=C[C@@H](C(=O)OC)C2C3=C(C(=O)C24CCCCC4)[C@H](C)n2c(=O)n(C)c(=O)n2[C@@H]3C1 (some centres not stated)	11	0%	3	-3%
CCCNC(=O)C1(C)CCCN(Cc2csc(-c3ccccc3)n2)C1 (configuration not stated)	-66*	2%	45*	0%
COc1ccccc1CN1CCCC(n2cc(C(=O)N3CCCC3)nn2)C1 (configuration not stated)	/	/	/	-3%
CN(Cc1ccco1)C(=O)c1cc(NC(=O)C2CCC2)c2c(c1)nc(-c1ccncc1)n2C	/	/	/	-9%
O=C(/C=C/NNC(=O)c1ccccc1)c1ccccc1	-53*	5%	-12	13%
COc1cccc(CN2C(=O)NC(C)(C3CCN(Cc4cccc(O)c4)CC3)C2=O)c1OC (configuration not stated)	/	/	/	-3%
CCCCOC(=O)c1ccc(NS(=O)(=O)c2c(C)nc3scc(C)n3c2=O)cc1	/	6%	36*	-3%
CCOc1ccc(Br)cc1S(=O)(=O)Nc1ccc(C(=O)Nc2ccc(C)cc2)cc1	24	1%	0	-6%
Cc1cc(Nc2ccc(Br)c(C)c2)n2nc(-c3ccco3)nc2n1	/	6%	2	0%
COc1cccc(N=Nc2ccc(O)c3ncccc23)c1	-110*	11µM*	-29	4%
c1ccc(-c2cn(-c3ccccc3)c3ncnc(N4CCN(c5ccccc5)CC4)c23)cc1	/	0%	8	-3%
Cc1nn(-c2ccc(C(=O)NCC(c3ccco3)N3CCCC3)cc2)c(C)c1Cl (configuration not stated)	-7	0%	57*	-2%
CCOC(=O)c1cnc2ccc(Cl)cc2c1Nc1ccc(N2CCOCC2)cc1	/	5%	19	-1%
C[C@@H]1NC(=O)C/C=C\[C@@H](C)[C@@H]2C=C[C@H](O)[C@@H](COC(=O)[C@H](C)NC(=O)C/C=C\[C@@H](C)[C@@H]3C=C[C@H](O)[C@@H](COC1=O)O3)O2	/	/	/	-3%
O=C(O)C1CCCN1C(=O)c1cccs1 (configuration not stated)	7	0%	2	-3%
SMILES	D3 antag	Nrf2 ARE act	DRD3 agonist	Glioma ERSR ind
COc1ccc(/C=C/c2cnc3ccccc3n2)cc1OC	/	/	/	-10%
COc1cccc(/C=N/NC(=O)CNC(=O)COc2ccccc2)c1O	5	-3%	25	-4%
O=C(Nc1cccc2cccnc12)c1cccs1	/	/	/	4%
Cc1ccnc(NC(=S)NC(=O)/C=C/c2ccco2)c1	-51*	?	2	0%
CC1CCN(CCCCOc2ccc(F)cc2)CC1	-59*	0%	-39	-3%
CCc1ccccc1NC(=O)CC1NCCNC1=O (configuration not stated)	/	0%	2	-3%
CCOC(=O)c1c(C)[nH]c(C(=O)COC(=O)C2(C)CC2(Cl)Cl)c1C (configuration not stated)	54	2%	45*	6%
CCOC(=O)/C(C)=C1\NC(C)(C)Cc2ccccc21	-1	0%	1	-2%
CCOC(=O)c1c(CSc2ccccc2)n(C)c2cc(Br)c(O)c(CN(C)C)c12	-16	5%	-13	-3%
C/C(=N\NC(=O)COc1ccccc1-c1ccccc1)c1ccccn1	-58*	?	-22	-7%
CN(c1cccc(NC(=O)c2ccc(Cl)c(S(=O)(=O)Nc3ccccc3)c2)c1)S(C)(=O)=O	53	3%	52*	5%
